Screens (PubChem)
Pf Dd2 inh: blocks in vitro growth of P. falciparum Dd2; P. falciparum Dd2 growth, SYBR Green, 72 h; Potency, µM (doses to about 28.9 µM), for inactives: top-dose activity, negative = inhibition, most hits filed as inhibitors; actives 4.3% (n = 120,000); active = well fitted inhibition curve with a large enough effect;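 note: plate controls were DMSO vehicle for no effect and reference drug for full effect; nearly all actives have a fitted effect of over 65% in size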
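Infected erythrocytes (Dd2, 0.3% parasitemia, 2.5% hematocrit final) are added to compound in RPMI-1640/Albumax II medium, grown 72 h at 37C in low oxygen, then lysed with saponin/Triton-X containing SYBR Green and read by fluorescence.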
The depositor's hits bear a star; i = inactive; [ ] = remark or other dose. Only a selection was taken, and hits are over-represented in it overall. Potency is the fitted concentration of half-maximal effect.

SMILES	Pf Dd2 inh
COc1ccc2c(c1)CCc1sc(NC(=O)c3ccc(Br)cc3)nc1-2	-2%
COc1ccc(-c2noc(-c3cccn3CC(=O)NC3CCCC3)n2)cc1F	i
COc1ccc(OC)c(NC(=O)Cn2cccc2-c2nc(-c3ccc(OC)c(F)c3)no2)c1	5%
COc1ccccc1C(=O)NC[C@H]1Cn2c(-c3ccc4c(c3)OCCO4)cnc2CO1	-1%[44.1 µM]
COC1CCOC2(CCN(S(=O)(=O)c3ccccc3C)CC2)C1 (stereo not drawn)	-5%
CCN(CC)S(=O)(=O)c1ccc(C(=O)NCCSc2c(-c3ccc(OC)cc3)[nH]c3ccccc23)cc1	7.9µM*
COc1ccc(CNC(=O)CSc2n[nH]c(-c3ccc(OC)cc3)n2)cc1	i
NC(=O)c1ccc(NC(=O)C2CC(=O)N(c3n[nH]c4cc(Br)ccc34)C2)cc1 (stereo not drawn)	6%
COc1ccc(-c2ccc3onc(C)c3n2)cc1OC	11%[44.1 µM]
Cc1cccc(CNC(=O)Cc2ccc(N(Cc3ccccc3)C(=O)c3ccco3)cc2)c1	i
CCOc1ccc(CC(=O)N2CCCN(C(=O)C3CC3)c3ccccc32)cc1	i
CC(=O)N1CCN(C(=O)C[C@@H]2C[C@@H](C(C)C)[C@H](CNC(=O)Nc3cccc(F)c3)C=C2C)CC1	i
C=CCC1(CO)CCCN(CCOc2ccc(C)cc2Cl)C1 (stereo not drawn)	8.9µM*
COc1cccc(NC(=O)Cn2c(C)cc3nc4n(c(=O)c32)CCCCC4)c1	-11%
CCCS(=O)(=O)c1c(S(=O)(=O)CCC)c2cc(C(C)(C)C)ccn2c1C(=O)c1ccccc1	2.5µM*
COc1ccc(N2CC(C(=O)N(C)C)NC2=O)cc1 (stereo not drawn)	-1%[44.1 µM]
Cc1cccc(CNC(=O)C2c3ccccc3CC(=O)N2C(C)C)c1 (stereo not drawn)	i
CC(C)(C)c1noc(-c2nnn3c2COC(c2ccc(F)cc2)C3)n1 (stereo not drawn)	i
COCCNC(=O)N1CCCC(c2noc(COC)n2)C1 (stereo not drawn)	25%
OCC1(CCCc2ccccc2)CCN(Cc2ccc(-n3cccn3)cc2)CC1	4.5µM*
Cc1ccccc1NC(=O)c1c(NC(=O)c2ccccc2)sc2c1CCC2	4%
CCn1c(CN2CCC(C)CC2)nc2cc(NC(=O)c3cccc([N+](=O)[O-])c3)ccc21	6.3µM*
O=C(NC1CCCc2c1[nH]c1ccc(F)cc21)C1(c2ccccc2)CCOCC1 (stereo not drawn)	-18%
Cc1ccc(S(=O)(=O)c2cn(Cc3ccccc3)c3cc(N4CCCCC4)c(F)cc3c2=O)cc1	-23%
CC(C)N1C(=O)C2(CCCC2)C1C(=O)N1CCN(c2ncccn2)CC1 (stereo not drawn)	13%
SMILES	Pf Dd2 inh
Cc1ccc(-c2nnc3ccc(NC(C)C)nn23)nc1	i
CNC(=O)Nc1ccc(C2(C(=O)NCc3ccco3)CCC2)cc1	1%
CCc1ccccc1NC(=O)Cn1cccc1-c1nc(-c2ccccc2)no1	2.8µM*
O=C1CC2(CCN([S+](=O)([O-])c3ccccc3)CC2)Oc2ccccc2N1	i
CN1C[C@@H](NC(=O)C2CCCCC2)C[C@H]1c1nc(-c2ccc(Cl)cc2)no1	i
COc1ccc(-c2cnc(Nc3cc(F)cc(N4CCOCC4)c3)c3c2CCO3)cn1	11µM*
CC(C)N1C(=O)C2(CCCC2)C1C(=O)NCCCN1CCCC1 (stereo not drawn)	-6%
COCCNC(=O)[C@H]1C[C@H](Oc2cccnc2)CN1C(=O)Cc1cccc(C)c1	-4%
COc1ccc(C2=C(C(C)=O)Sc3nnc(-c4ccc(Cl)cc4)n3N2C(C)=O)cc1OC	1.4µM*
Fc1ccc(CCC2CCCNC2)cc1F (stereo not drawn)	7.1µM*
COc1ccc(C(=O)N[C@@H]2CCC[C@@H]2C(=O)N2CCN(c3ncccn3)CC2)cn1	-14%
CCCN(CC1CCOC1)C(=O)Nc1cccc(Br)c1 (stereo not drawn)	35%[5.79 µM]
CNC(=O)NC[C@H]1CCN(Cc2cccc(F)c2F)C[C@H]1N(C)C	-4%
COc1cccc(N2C(=O)NC(=NC3CCCCC3)C23CCN(CC2CCCCC2)C3)c1 (stereo not drawn)	-1%
O=C(NCc1cccnc1)c1nc(-c2cccc(C(F)(F)F)c2)c2ccccn12	7.9µM*
Cc1cc(C(=O)NCC(=O)N2CCCCCCNC(=O)CC2c2ccccc2)n(C)n1 (stereo not drawn)	8%
COCC(=O)N1CCn2c(nnc2-c2ccccc2)C1	4%[44.1 µM]
CCOCc1cc(CN2CCN(c3cccc(Cl)c3)CC2)c(O)c2ncccc12	2.8µM*
CC(=O)N1C[C@@H]2CCCN3CCC[C@@H]([C@H]23)[C@H]1CCCC(=O)NC(C)C	i
Cc1ccc(Cl)cc1NC(=O)N1CCCC(Cn2cnc3cccnc32)C1 (stereo not drawn)	-11%
COc1ccc(-c2cc3c(=O)n(CCNC(=O)c4ccc(F)cc4)ccn3n2)cc1	i
COc1ccc(-c2cc(C(=O)NCc3c(C)cc(C)[nH]c3=O)c3c(c2)N(C)CCO3)cc1	-1%[44.1 µM]
Cc1ccc(NC(=O)Cn2c(CCC(=O)O)ccc2-c2cccs2)cc1Cl	-3%
CCOc1ccccc1N1CC(c2nc3ccccc3n2CCOc2ccc(C(C)(C)C)cc2)CC1=O (stereo not drawn)	-24%
COc1ccc(CN2CCCC3(C2)NC(=O)c2ccccc2O3)cc1 (stereo not drawn)	i
SMILES	Pf Dd2 inh
COc1cccc(NC(=O)CCC2CCN(C(=O)c3cc4ccccc4cn3)CC2)c1	-28%
COc1cc(C(=O)N2CCN(CCc3ccccn3)CC2)cc(OC)c1OC	2.8µM*
COc1ccc(Cl)cc1NC(=O)Cn1c(=O)c(-c2noc(C)n2)c2n(c1=O)CCCC2	-15%
CC(=O)Nc1ccc(CN2C3CCC2CN(C(C)C)C3)cc1	9%[44.1 µM]
CCOc1ccc(Nc2sc(C(=O)c3cccc(OC)c3)c(N)c2S(=O)(=O)c2ccccc2)cc1	i
Cc1nn2c(c1-c1ccccc1C(C)C)N(C(=O)c1cccnc1)CCC2	i
CN(C)C(=O)C1CN(C(=O)c2ccccc2Br)CC12CCOCC2 (stereo not drawn)	18%
O=C(c1ccccc1-c1nn[nH]n1)N1CCOCC(O)(CN2CCCC2)C1 (stereo not drawn)	-2%
Cc1ccoc1C(=O)N1C[C@@H](CO)[C@H](c2nc(C3CC3)no2)C1	-38%
CC1=C[C@@H](CNC(=O)CC(C)(C)CC(=O)O)[C@H](C(C)C)C[C@H]1Cc1nc2ncccc2[nH]1	i
Cc1ccc(S(=O)(=O)NCCc2nnc3ccc(SCc4ccccc4C)nn23)cc1	7.9µM*
COc1cc(Cl)ccc1C(=O)N1CCC2(CC1)NC(=O)N(c1ccccc1)N2	-22%
COc1ccc(/C=C/C(=O)Nc2ccc(Cl)c(Cl)c2)cc1	6%
CCOC(=O)c1c(NC(=O)c2ccc(C)cc2)sc2c1CCCCC2	27%
Cc1cnc(CC2CCCN(C(=O)N(C)C)C2)n1C(C)C (stereo not drawn)	-11%
CNC(=O)C1CCN(C(=O)N2CC(C)Oc3ccc(C)cc32)CC1 (stereo not drawn)	-7%
CCOc1ccc(CC(=O)NC2CCN(c3cc(-c4ccc(F)cc4)[nH]n3)C2)cc1OCC (stereo not drawn)	-10%
Cc1ccc(C(=O)N2C(C(=O)NCC(C)C)COC23CCN(C(=O)c2cccc(Cl)c2)CC3)cc1 (stereo not drawn)	10µM*
Cc1ccc(C(=O)N(Cc2ccco2)Cc2sccc2C)cc1	-6%
O=C1NC(C(=O)N2CCOCC2)CN1Cc1ccccc1 (stereo not drawn)	i
